# Laboratory results reported in PubChem BioAssay (NCI).
# About 83,000 compounds went through this panel and 20% of them were active in at least one assay; those are over-represented in the sample as a whole.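 Each cell line was grown in a 96-well plate and treated with one concentration of compound for 48 hours. Values below 10 were considered active.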 Values without a mark were called inactive. The source made the active and inactive calls.
# Key:
# Assay in all cases: NCI-60 one-dose screen, 48 h (100 = growth as untreated, 0 = no growth, -100 = all killed)
# Settings in all cases: 10 µM unless noted
# [1] = tested on: T-47D breast
# [2] = tested on: BT-549 breast
# [3] = tested on: MDA-MB-435 melanoma
# [4] = tested on: SW-620 colon
# [5] = tested on: MCF7 breast
# [6] = tested on: HCT-116 colon
# [7] = tested on: HCC-2998 colon
# [8] = tested on: KM12 colon
SMILES,growth [1],growth [2],growth [3],growth [4],growth [5],growth [6],growth [7],growth [8]
COc1ccc(S(=O)(=O)N2CC3(COC3)C2)cc1NC(=O)c1[nH]c(C)c2c1CCCCC2=O,37%,73.3%,45.5%,72.9%,21.9%,51.7%,58.7%,54.6%
NC(N)=N/N=C(/c1ccccc1)c1ccc(F)cc1,51.2%,14.7%,-19.2% (active),28.8%,12.3%,2.71% (active),-43.7% (active),-7.82% (active)
COC(=O)c1ccc2oc(NC(=O)c3ccc(Nc4ccc([N+](=O)[O-])cc4C)c([N+](=O)[O-])c3)nc2c1,96%,110%,100%,103%,97.6%,106%,101%,103%
CSc1ccc(SC2c3ccc(C)cc3Oc3nc(N)c(C#N)c(N)c32)cc1 (stereo not given),-45.1% (active),-87.2% (active),-86.7% (active),-68.1% (active),-52.2% (active),-83.3% (active),-88.2% (active),-42.3% (active)
C=C1c2nc3ccccc3n2C=C(c2ccc(Cl)cc2)N1Cc1ccc(OC)cc1,48%,97.8%,97.9%,92.7%,54%,63.5%,80.4%,95.4%
O=C(Cc1ccc(/C=C/C(=O)c2ncc[nH]2)cc1)Nc1ccccc1,39.9%,54.2%,57.3%,14.2%,9.95% (active),44.2%,90.4%,12.8%
Nc1ccc(S(=O)(=O)O)c2ccc(N=Nc3ccc(N=Nc4ccc(S(=O)(=O)O)cc4)c4ccccc34)c(O)c12,124%,107%,122%,93.5%,101%,99.4%,105%,99%
C=CCSSC1N=CNc2nc[nH]c21 (stereo not given),22.8%,47%,25.5%,35.8%,4.28% (active),14.5%,44.2%,52.5%
Cc1ccc(NS(=O)(=O)c2ccc(-c3cnc(C4CC4)o3)cc2)cc1C,26.4%,35.5%,4.45% (active),19.7%,12.1%,19.4%,45%,42.8%
C=CC(=O)Nc1cccc(-c2nc(SC)nc(NCc3ccccc3)c2C#N)c1,28.5%,44.3%,62%,89%,47.2%,55.1%,84.7%,89.2%
O=C(N=Nc1c(O)[nH]c2ccc(Br)cc12)c1cc(-c2ccccc2)on1,101%,104%,95.8%,103%,93.2%,106%,103%,100%
COC(=O)[C@]12CCC(C)(C)C[C@H]1[C@H]1C(=O)C[C@@H]3[C@@]4(C)c5c([nH]c6ccccc6c5=O)C(C)(C)[C@@H]4CC[C@@]3(C)[C@]1(C)CC2,52.6%,76.4%,57.5%,71.2%,44.5%,33.8%,72.3%,72.9%
Cc1nn(-c2ccc(F)cc2)c2ncnc(Oc3ccc(NC(=O)Nc4ccc(Cl)c(C(F)(F)F)c4)cc3)c12,94.6%,111%,104%,100%,96.2%,102%,99.2%,108%
Clc1ccc2c(NCCNc3nc(N4CCCCC4)nc4ccccc34)ccnc2c1,-29.7% (active),53.7%,-66.4% (active),-36.6% (active),14.5%,-25.4% (active),10.6%,7.18% (active)
C=C(C)C1CC(O)C2(C)CCCC3C2C1CC(C)C3(C)CC/C(C)=C/C(O)C1CCC(=O)c2c(OC)cc(OC)cc21 (stereo not given),37.2%,60.4%,41.7%,47.1%,30.1%,28.5%,76.9%,40.9%
